Assay [1] can be described thus: NCI Yeast Anticancer Drug Screen. Data for the rad50 strain (AID 155).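 Also: 0% = growth of vehicle-only cultures of the same strain.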 The conditions noted are these: S. cerevisiae rad50 strain growth inhibition, hits give high values. A digest of the protocol:
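Cells are treated with compound, grown, and their growth is then scored against vehicle-only cultures of the same repair-deficient yeast strain.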

Assay [2] is described as follows: NCI Yeast Anticancer Drug Screen. Data for the mec2-1 strain (AID 157). The conditions noted are these: S. cerevisiae mec2-1 strain, hits give high values. A digest of the protocol:
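mec2-1 yeast strain, carrying an alteration in DNA damage repair or cell cycle control, was exposed to compounds; growth inhibition was measured relative to vehicle-treated controls.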

Assay [3] is described as follows: NCI Yeast Anticancer Drug Screen. Data for the sgs1 mgt1 strain (AID 161).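 Also: 0% = growth of cultures given vehicle only.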 The conditions noted are these: S. cerevisiae sgs1 mgt1 strain, hits give high values. The method in brief:
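Compounds are added to genetically altered yeast, and growth is compared with cultures given vehicle alone to give percent inhibition.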

Assay [4] can be described thus: NCI Yeast Anticancer Drug Screen. Data for the cln2 rad14 strain (AID 165).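 Also: 0% = growth equal to vehicle treated cultures.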 The following applies: S. cerevisiae cln2 rad14 strain, hits give high values. A digest of the protocol:
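Yeast carrying cln2 and rad14 alterations (cell cycle control and DNA damage repair) were exposed to compounds. Growth inhibition was measured against vehicle-treated controls.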

A short description of assay [5]: NCI Yeast Anticancer Drug Screen. Data for the bub3 strain (AID 167). The following applies: S. cerevisiae bub3 mutant strain, hits give high values. The method in brief:
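Part of a panel of yeast mutants defective in DNA damage repair or cell cycle regulation. Each strain is grown with compound, and inhibition is calculated relative to solvent-treated cultures.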

The nature of assay [6]: NCI Yeast Anticancer Drug Screen. Data for the mlh1 rad18 strain (AID 175). The following applies: S. cerevisiae mlh1 rad18 strain growth inhibition, hits give high values. The method in brief:
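Growth inhibition of the yeast strain was measured after compound exposure and expressed relative to vehicle-treated controls. The strain carries defined defects in DNA damage repair.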

Where [7] appears, read: at 5.0 µM (retest, dose inferred, filed as 0.5).
Setting [8] is: at 50.0 µM (retest, dose inferred, filed as 5.0).

Compounds without any hit were thinned out: in the full panel of roughly 79,000, 15% have a hit. A number with no mark means an inactive call. Active and inactive are the calls of the source. Rule as the data show it: active = growth inhibition above about 70%; inactive = the rest.

For `C[C@]12CC/C(=N\OC(=O)Nc3ccccc3)C=C1CC[C@@H]1C2CC[C@@]2(C)C1CC[C@@H]2OC(=O)Nc1ccccc1` (some centres not stated), the growth inhibition in assay [1] (setting [7]) was -7%; in assay [1] (setting [8]), 71% (active); in assay [1] (at 50.0 µM), 47.2%; in assay [2] (setting [7]) it was -2%; in assay [2] (setting [8]), 71% (active); in assay [2] (at 50.0 µM) it was 95% (active). The growth inhibition in assay [3] (setting [7]) was 1%; in assay [3] (setting [8]), 86% (active); in assay [3] (at 50.0 µM), 4%; in assay [4] (setting [7]), -5%; in assay [4] (setting [8]), 47%; in assay [4] (at 50.0 µM), 31.9%. For the same compound, the growth inhibition in assay [5] (setting [7]) was -8%; in assay [5] (setting [8]), 65%; in assay [5] (at 50.0 µM), 93.1% (active); in assay [6] (setting [7]), -4%; in assay [6] (setting [8]) it was 87% (active); in assay [6] (at 50.0 µM), 89% (active).

For `C[C@]12Cc3conc3C(O)=C1CC[C@@H]1C2CC[C@@]2(C)C1CC[C@@H]2O` (some centres not stated), the growth inhibition in assay [1] (setting [7]) was 2%; in assay [1] (setting [8]), 5%; in assay [1] (at 50.0 µM) it was 81.3% (active); in assay [2] (setting [7]), 0%; in assay [2] (setting [8]), 0%; in assay [2] (at 50.0 µM), 63.5%. Besides, the growth inhibition was 1% in assay [3] (setting [7]); 35% in assay [3] (setting [8]); 57.1% in assay [3] (at 50.0 µM); 1% in assay [4] (setting [7]); 24% in assay [4] (setting [8]); 55.2% in assay [4] (at 50.0 µM). The growth inhibition is -49% in assay [5] (setting [7]); 3% in assay [5] (setting [8]); 71.2% (active) in assay [5] (at 50.0 µM); -1% in assay [6] (setting [7]); 15% in assay [6] (setting [8]); 78.2% (active) in assay [6] (at 50.0 µM).

`CNC(=O)N1CN(c2ccccc2)C2(CCN(CCCC(=O)c3ccc(F)cc3)CC2)C1=O`: the growth inhibition is -7% in assay [1] (setting [7]); 31% in assay [1] (setting [8]); 51.5% in assay [1] (at 50.0 µM); -14% in assay [2] (setting [7]); 23% in assay [2] (setting [8]); 37.9% in assay [2] (at 50.0 µM). In addition, the growth inhibition in assay [3] (setting [7]) is -3%; in assay [3] (setting [8]), 40%; in assay [3] (at 50.0 µM), 68.3%; in assay [4] (setting [7]), 5%; in assay [4] (setting [8]) it was 67%; in assay [4] (at 50.0 µM), 70.3% (active). The growth inhibition in assay [5] (setting [7]) was 5%; in assay [5] (setting [8]), 59%; in assay [5] (at 50.0 µM) it was 76% (active); in assay [6] (setting [7]), -20%; in assay [6] (setting [8]), 39%; in assay [6] (at 50.0 µM) it was 68.3%.

Take `O=[N+]([O-])[O-].O=[N+]([O-])[O-].[Au].[Au].c1ccc([P-]c2ccccc2)cc1.c1ccc([P-]c2ccccc2)cc1`: the growth inhibition is 62% in assay [1] (setting [7]); 94% (active) in assay [1] (setting [8]); 87.8% (active) in assay [1] (at 50.0 µM); 47% in assay [2] (setting [7]); 95% (active) in assay [2] (setting [8]); 91.4% (active) in assay [2] (at 50.0 µM). Also, the growth inhibition in assay [3] (setting [7]) is 59%; in assay [3] (setting [8]) it was 96% (active); in assay [3] (at 50.0 µM) it was 91.3% (active); in assay [4] (setting [7]), 29%; in assay [4] (setting [8]) it was 96% (active); in assay [4] (at 50.0 µM) it was 89.5% (active). Moreover, the growth inhibition in assay [5] (setting [7]) is 53%; in assay [5] (setting [8]), 96% (active); in assay [5] (at 50.0 µM), 88.9% (active); in assay [6] (setting [7]), 72% (active); in assay [6] (setting [8]), 95% (active); in assay [6] (at 50.0 µM) it was 86.7% (active).

Turning to `CC[C@@]1(O)C(=O)OCc2c1cc1n(c2=O)Cc2cc3cc4c(cc3nc2-1)OCO4`, the growth inhibition in assay [1] (setting [7]) is 95% (active); in assay [1] (setting [8]), 92% (active); in assay [1] (at 50.0 µM), 72.4% (active); in assay [2] (setting [7]), 97% (active); in assay [2] (setting [8]), 94% (active); in assay [2] (at 50.0 µM), 81.3% (active). Further, the growth inhibition in assay [3] (setting [7]) is 91% (active); in assay [3] (setting [8]) it was 85% (active); in assay [3] (at 50.0 µM), 80.9% (active); in assay [4] (setting [7]), 48%; in assay [4] (setting [8]), 47%; in assay [4] (at 50.0 µM) it was 71.7% (active). Moreover, the growth inhibition was 85% (active) in assay [5] (setting [7]); 83% (active) in assay [5] (setting [8]); 74.3% (active) in assay [5] (at 50.0 µM); 91% (active) in assay [6] (setting [7]); 89% (active) in assay [6] (setting [8]); 34.4% in assay [6] (at 50.0 µM).

For the compound `c1ccc2c3ccn4cc5c(cc4c-3nc2c1)CCCC5`, the growth inhibition is 10% in assay [1] (setting [7]); 97% (active) in assay [1] (setting [8]); 86.9% (active) in assay [1] (at 50.0 µM); 23% in assay [2] (setting [7]); 98% (active) in assay [2] (setting [8]); 86.6% (active) in assay [2] (at 50.0 µM). Besides, the growth inhibition in assay [3] (setting [7]) was 22%; in assay [3] (setting [8]), 98% (active); in assay [3] (at 50.0 µM) it was 86.2% (active); in assay [4] (setting [7]), 6%; in assay [4] (setting [8]), 96% (active); in assay [4] (at 50.0 µM) it was 73.2% (active). In addition, the growth inhibition is 1% in assay [5] (setting [7]); 97% (active) in assay [5] (setting [8]); 87% (active) in assay [5] (at 50.0 µM); 26% in assay [6] (setting [7]); 98% (active) in assay [6] (setting [8]); 85.2% (active) in assay [6] (at 50.0 µM).

Consider `CC(CCS(C)(=O)=O)([N+](=O)[O-])[N+](=O)[O-]`, for which the growth inhibition was 48% in assay [1] (setting [7]); 99% (active) in assay [1] (setting [8]); 55.2% in assay [1] (at 50.0 µM); 16% in assay [2] (setting [7]); 99% (active) in assay [2] (setting [8]); 55% in assay [2] (at 50.0 µM). In addition, the growth inhibition in assay [3] (setting [7]) was 28%; in assay [3] (setting [8]), 99% (active); in assay [3] (at 50.0 µM), 52.6%; in assay [4] (setting [7]) it was 14%; in assay [4] (setting [8]), 99% (active); in assay [4] (at 50.0 µM), 56.4%. For the same compound, the growth inhibition is 27% in assay [5] (setting [7]); 99% (active) in assay [5] (setting [8]); 99% (active) in assay [5] (at 50.0 µM); 24% in assay [6] (setting [7]); 100% (active) in assay [6] (setting [8]); 98.3% (active) in assay [6] (at 50.0 µM).

Regarding `COc1cc(C[C@H]2c3cc(OC)c(OC)c(O)c3CCN2C)c(Oc2cc3c(cc2OC)-c2c(OC)c(OC)c(OC)c4c2C(C3)N(C)CC4)cc1OC` (some centres not stated) (tested in a mixture with another compound), the growth inhibition was -2% in assay [1] (setting [7]); 40% in assay [1] (setting [8]); 64.7% in assay [1] (at 50.0 µM); -1% in assay [2] (setting [7]); 52% in assay [2] (setting [8]); 33.5% in assay [2] (at 50.0 µM). Moreover, the growth inhibition in assay [3] (setting [7]) is -6%; in assay [3] (setting [8]), 36%; in assay [3] (at 50.0 µM), 47.8%; in assay [4] (setting [7]), -7%; in assay [4] (setting [8]), 44%; in assay [4] (at 50.0 µM), 44.8%. The growth inhibition in assay [5] (setting [7]) was 3%; in assay [5] (setting [8]), 39%; in assay [5] (at 50.0 µM) it was 61.5%; in assay [6] (setting [7]) it was -5%; in assay [6] (setting [8]), 96% (active); in assay [6] (at 50.0 µM), 80% (active).

For `O=[N+]([O-])c1ccc([Se]CCBr)c([N+](=O)[O-])c1`, the growth inhibition in assay [1] (setting [7]) is 5%; in assay [1] (setting [8]), 36%; in assay [1] (at 50.0 µM) it was 38.4%; in assay [2] (setting [7]), 1%; in assay [2] (setting [8]), 23%; in assay [2] (at 50.0 µM), 41%. Also, the growth inhibition was 5% in assay [3] (setting [7]); 95% (active) in assay [3] (setting [8]); 18.2% in assay [3] (at 50.0 µM); 2% in assay [4] (setting [7]); 88% (active) in assay [4] (setting [8]); 15.8% in assay [4] (at 50.0 µM). The growth inhibition in assay [5] (setting [7]) was -2%; in assay [5] (setting [8]), 90% (active); in assay [5] (at 50.0 µM), 30.2%; in assay [6] (setting [7]) it was 10%; in assay [6] (setting [8]) it was 96% (active); in assay [6] (at 50.0 µM), 19.8%.

(Values after PubChem BioAssay (NCI).)
